The values below come from PubChem BioAssay (NCI).

SMILES strings stand for the structures. About 83,000 compounds went through this panel and 20% of them were active in at least one assay; those are over-represented in the sample as a whole.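 48-hour exposure, single concentration, 96-well plates; percent growth endpoint where 0 means no net growth. Active: below 10.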 Active and inactive are the calls of the source.

In this assay the test system is NCI-H460 lung. Briefly: NCI-60 one-dose screen, 48 h (100 = growth as untreated, 0 = no growth, -100 = all killed). The conditions noted are these: 10 µM unless noted.
`COc1ccc(N2C(=O)/C(=C/C(Cl)=C/c3ccc([N+](=O)[O-])cc3)SC2=S)cc1`: the growth was 0.356% (active).

Consider `COc1ccc(C2=C/C(=C\c3ccccc3O)C(=O)N2Cc2ccccc2)cc1`, for which the growth is 90% (inactive).

With `COC(=O)[C@H]1Cc2c([nH]c3ccccc23)[C@H](c2ccc3c(c2)OCO3)N1`, the growth was 106% (inactive).

On to `O=C(Nc1ncc(Cc2ccccc2)s1)c1ccc2c(c1)OCCO2`, for which the growth was 5.11% (active).

On to `CC(=O)CC(=O)c1ccccc1.[Cu+2]`, for which the growth was 110% (inactive).

On to `COC1CC(O)C2=C(CC3C(/C(C)=C\CC=C(C)C)CCC3(C)O2)C1=O` (centres undefined), for which the growth is 104% (inactive).

In the case of `Nc1c(C(=O)c2ccc(Cl)cc2)sc(Nc2ccccc2)c1-c1nc2ccccc2s1`, the growth is -0.299% (active).

Take `C=CC(=O)Nc1ccc2ncnc(Nc3cccc(NS(=O)(=O)CCC)c3Cl)c2c1`: the growth was 68.6% (inactive).

In the case of `CCN1C(=O)N(CC)C2C1NC(=S)N2/N=C/C=C/c1ccccc1` (centres undefined), the growth was 5.19% (active).

Regarding `Oc1cccc2c1NCCC2`, the growth was 5.35% (active).

With `CCOC(=O)c1cnc2sc(-c3ccc(OC)cc3)nc2c1Cl`, the growth was 100% (inactive).

On to `Cc1ccc2nc(/C=C/c3ccc(N(C)C)cc3)cc(C)c2c1`, for which the growth was 15.1% (inactive).

In the case of `C=CCOC(=O)C1=C(C)N(CC)C(=O)N(CC)C1c1c(Cl)n(C)c2ccccc12` (centres undefined), the growth was 88.1% (inactive).

Consider `C=C(C)[C@@H]1CC[C@]2(COC(=O)c3cccnc3)CC[C@]3(C)[C@H](CC[C@@H]4[C@@]5(C)CCCN(C(=O)c6cccnc6)C(C)(C)[C@@H]5CC[C@]43C)[C@@H]12`, for which the growth was 17.7% (inactive).
